# Data published in PubChem BioAssay (NCATS).
# Results filed as inconclusive are left out. A number with no mark means an inactive call. The source made the active and inactive calls. Calls come from the whole dose curve; as a rule, active = well fitted inhibition curve with a large enough effect; inconclusive = small, poorly fitted or top-dose-only effect; inactive = flat fitted curve, though single readings scatter.
# Target: Calcium and integrin-binding protein 1 (Homo sapiens) (UniProt Q99828)
# Test: Primary qHTS for Identification of Calcium Integrin Binding Protein 1 (CIB1) Competitor (AID 1508620);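 note: GST tagged CIB1 binding a fluorescein labelled alphaIIb integrin peptide tracer; top concentration of the series differs between compounds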
# Settings: CIB1-GST / FITC-alphaIIb peptide fluorescence polarization; series mostly up to 57.7 µM; activity change, negative = inhibition: at the top concentration
# Outline: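 Fluorescence polarization competition: CIB1-GST (1 uM final) preincubated with compound 15 min at room temperature, then FITC-labeled alphaIIb peptide (100 nM final) added for another 15 min. Polarization read at Ex 480/Em 540.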
# % is set by controls: 0 for no effect and ±100 for the full control effect.
# Calcium and integrin-binding protein 1 (Homo sapiens), sequence (Q99828 whole entry, looked up): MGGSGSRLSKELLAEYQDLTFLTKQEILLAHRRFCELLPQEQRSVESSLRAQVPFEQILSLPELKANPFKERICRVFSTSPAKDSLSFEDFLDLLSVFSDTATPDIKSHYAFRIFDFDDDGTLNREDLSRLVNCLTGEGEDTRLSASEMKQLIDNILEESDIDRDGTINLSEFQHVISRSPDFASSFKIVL
SMILES,"activity change, negative = inhibition [%]",Potency
COc1c(C)cnc(Cn2cnc3c(Cl)nc(N)nc32)c1C,0.0012,
COc1ccc(CCC(=O)Nc2nc3ccc(Cl)cc3s2)cc1OC,,inactive
CCC(=C(c1ccc(O)cc1)c1ccc(OCCNC)cc1)c1ccccc1,-8.27,
CC[C@@H]([C@H](C)O)n1ncn(-c2ccc(N3CCN(c4ccc(OCC5CO[C@@](Cn6cncn6)(c6ccc(F)cc6F)C5)cc4)CC3)cc2)c1=O (stereo not given in full),-0.202,
CC(O)=C(C#N)C(=O)Nc1ccc(C(F)(F)F)cc1,0.213,
O=C1C(CCC(O)c2ccc(F)cc2)C(c2ccc(O)cc2)N1c1ccc(F)cc1 (stereo not given),-6.43,
Cc1cc2c(cc1C1(c3ccc(C(=O)O)cn3)CC1)C(C)(C)CCC2(C)C,,inactive
COc1nccc(-c2c(-c3ccc(F)cc3)ncn2C2CCNCC2)n1,,inactive
C[C@@H](N)c1ccc(C(=O)Nc2ccnc3[nH]ccc23)cc1,,inactive
O=C(c1ccc(C(=O)N2CCC(N3CCCC3)CC2)c(Nc2ccccc2)c1)N1CCC(N2CCCC2)CC1,,inactive
N#CC(=C1Nc2ccccc2S1)c1ccnc(OCc2ccc(CN3CCOCC3)cc2)n1,-8.3,
COc1cc(Cl)cn2c(-c3cccc(NC4CNC4)n3)cnc12,0.591,
Nc1ccn([C@@H]2O[C@H](CO)[C@@H](O)[C@H]2O)c(=O)n1,-1.01,
Cn1cc(-c2ccc3nnc(Sc4ccc5ncccc5c4)n3n2)cn1,-0.324,
C[C@]12C=CC(=O)C=C1CC[C@@H]1[C@@H]2[C@@H](O)C[C@@]2(C)[C@@H]1CC[C@]2(O)C(=O)CO,-10.5,
CC(=O)Nc1cccc(-n2c(=O)n(C3CC3)c(=O)c3c(Nc4ccc(I)cc4F)n(C)c(=O)c(C)c32)c1,,inactive
NCC1CCC(C(=O)O)CC1 (stereo not given),-2.09,
CC(C)CN(C[C@H](O)[C@H](Cc1ccccc1)NC(=O)O[C@H]1CCOC1)S(=O)(=O)c1ccc(N)cc1,-4.22,
CCc1cccc(CC)c1NC(=O)N1Cc2[nH]nc(NC(=O)c3ccc(N4CCN(C)CC4)cc3)c2C1,,inactive
CNC(=O)[C@H](Cc1ccccc1)NC(=O)[C@H](CC(C)C)[C@H](CSc1cccs1)C(=O)NO,1.51,

SMILES,"activity change, negative = inhibition [%]",Potency
Cn1cnc(-c2cc3nccc(Oc4ccc(NC(=S)NC(=O)Cc5ccccc5)cc4F)c3s2)c1,,inactive
C[C@@H]1CCO[C@H]2Cn3cc(C(=O)NCc4ccc(F)cc4F)c(=O)c(O)c3C(=O)N12,,inactive
N#Cc1ccc(Oc2ccc3c(c2)COB3O)cc1,,inactive
O=C(O)c1ccc(O)c2ncc(N3CCOCC3)cc12,,inactive
Cc1cn([C@@H]2C[C@@H](O)[C@H](CO)O2)c(=O)[nH]c1=O,2.24,
CN(C)N=Nc1nc[nH]c1C(N)=O,3.43,
Nc1nc(Cl)nc2c1ncn2[C@@H]1O[C@H](CO)[C@@H](O)[C@H]1F,1.57,
CN1CCc2c(n(Cc3ccc(C(=O)NO)cc3)c3ccccc23)C1,,inactive
COC(=O)Nc1ccc(-c2nc(N3CCOCC3)c3cnn(C4CCN(C(=O)OC)CC4)c3n2)cc1,-1.85,
COc1cc2ncnc(Nc3cc(Br)c(O)c(Br)c3)c2cc1OC,,inactive
CC1(C)[C@H]2CC[C@]3(C)[C@@H](C(=O)C=C4[C@@H]5C[C@@](C)(C(=O)O)CC[C@]5(C)CC[C@]43C)[C@@]2(C)CC[C@@H]1O,-1.83,
NS(=O)(=O)c1ccc(Nc2nc(OCC3CCCCC3)c3[nH]cnc3n2)cc1,,inactive
Cc1ccc2c(c1)C(=O)[C@]1(O)CCN(c3ccccc3)C1=N2,,inactive
Cc1ccc2c(c1)c1c(n2CCc2ccc(C)nc2)CCN(C)C1,,inactive
CC(C)(C)c1nc(-c2cccc(NS(=O)(=O)c3c(F)cccc3F)c2F)c(-c2ccnc(N)n2)s1,,inactive
O=C(c1ccc(C=Cc2n[nH]c3ccccc23)cc1)N1CCNCC1,-2.19,
CCN1CCC(n2cc(CNc3cc(Cl)c4ncc(C#N)c(Nc5ccc(F)c(Cl)c5)c4c3)nn2)CC1,,inactive
OC[C@H]1O[C@@H](O[C@H]2[C@@H](O)[C@@](O)(CO)O[C@@H]2CO)[C@H](O)[C@@H](O)[C@@H]1O,4.17,
O=C(O)CCC=CCC[C@@H]1[C@H](N2CCCCC2)[C@@H](O)C[C@@H]1OCc1ccc(-c2ccccc2)cc1,-2.23,
CN1CCN2c3ncccc3Cc3ccccc3C2C1 (stereo not given),-1.74,
